RORgamma inh: qHTS for inhibitors of ROR gamma transcriptional activity; Nuclear receptor ROR-gamma (Mus musculus), P51450; Drosophila S2 Gal4-RORgamma UAS-luciferase reporter, 20 h; Potency, µM (series often up to 53.6 µM), for inactives: top-dose activity change, negative = inhibition, usual class: inhibitors; 310,000 compounds, 5.4% hits; further: potency means the concentration at half of the fitted maximal effect; nearly all actives have a fitted effect of over 60% in size
Target sequence (P51450 whole entry, looked up, the tested form may be a part): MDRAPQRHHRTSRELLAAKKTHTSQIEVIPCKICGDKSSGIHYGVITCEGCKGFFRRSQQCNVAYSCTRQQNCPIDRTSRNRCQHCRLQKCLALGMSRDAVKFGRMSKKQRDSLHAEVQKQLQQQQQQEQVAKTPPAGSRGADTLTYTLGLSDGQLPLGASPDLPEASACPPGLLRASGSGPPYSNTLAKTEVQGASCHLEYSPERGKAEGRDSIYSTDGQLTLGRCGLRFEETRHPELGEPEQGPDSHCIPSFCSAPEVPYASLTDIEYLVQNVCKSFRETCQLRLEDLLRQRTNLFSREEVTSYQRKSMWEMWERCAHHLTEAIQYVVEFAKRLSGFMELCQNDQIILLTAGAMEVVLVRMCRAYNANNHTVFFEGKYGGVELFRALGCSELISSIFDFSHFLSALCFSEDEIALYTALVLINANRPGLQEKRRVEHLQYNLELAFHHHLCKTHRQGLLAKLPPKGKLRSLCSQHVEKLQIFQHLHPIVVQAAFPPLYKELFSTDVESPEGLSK
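Drosophila Schneider cells stably carrying a metallothionein-driven Gal4 DBD–ROR gamma fusion and a UAS-Photinus luciferase reporter were exposed to compound for 1 hr, then induced with copper sulfate (700 uM final) for 20 hr at ambient temperature before luminescence reading.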
VP16 counter: VP16 counterscreen qHTS for inhibitors of ROR gamma transcriptional activity; Potency, µM (highest dose often 53.6 µM), without a hit: top-dose activity, negative = inhibition, most hits filed as inhibitors; Drosophila S2 Gal4-VP16 UAS-luciferase, luminescence, 20 h; 310,000 compounds, 3.5% hits;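 further: Gal4-VP16 expression switched on by copper sulfate through the metallothionein promoter; potency means the concentration at half of the fitted maximal effect; nearly all actives have a fitted effect of over 50% in size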
LDHA block: qHTS assay for inhibitors of human lactate dehydrogenase; L-lactate dehydrogenase A chain (Homo sapiens), P00338; purified LDHA, NADH/diaphorase-resazurin fluorescence; active compounds read low; activity change, % (values are at about 110 or 230 µM); 480,000 compounds, 0.15% hits; AID 1347041, 2019; in the data active means activity change below about -30%; inconclusive means mostly about -25% to -30%;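 further: plate controls were DMSO wells for no effect and wells without enzyme for full effect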
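Human LDH5 at 2 nM final in Tris HCl pH 7.4 with 0.06 mM NADH and 0.2 mM pyruvate, reacted 5 minutes at room temperature. Remaining NADH coupled via diaphorase/resazurin; resorufin fluorescence read at 0 and 20 minutes, normalized to enzyme-free and DMSO wells.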
IL-1B inflam inh: qHTS for Inhibitors of Inflammasome Signaling: IL-1-beta AlphaLISA Primary Screen | THP-1 LPS/ATP IL-1B secretion, AlphaLISA, 16 h; active compounds read low | activity change, % at 57.5 µM | 360,000 compounds, 4.7% hits; in the data active means activity change below about -50%; inconclusive means mostly about -30% to -49%
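THP-1 cells pretreated 1 hr with compounds (up to 57.5 uM final), then stimulated with LPS (250 ng/mL final) plus ATP (1.25 mM final); secreted IL-1B measured by AlphaLISA after 16 hr, decreased signal indicating inhibition.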
DT40 TDP1 no CPT: qHTS for Inhibitors of human tyrosyl-DNA phosphodiesterase 1 (TDP1): qHTS in cells in absence of CPT | 420,000 compounds, 15% hits | AID 686978, 2013 | DT40 Tdp1-/- hTDP1 cells, no CPT, ATP luminescence, 48 h | Potency, µM (doses to about 46.2 µM), for the others: at the highest dose activity change, negative = growth inhibition, most hits filed as inhibitors; further: potency means the concentration at half of the fitted maximal effect; nearly all actives have a fitted effect of over 55% in size
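Camptothecin absent (DMSO only). Human TDP1-complemented DT40 knockout cells, 400 cells/well, 37 °C for minimum 48 hr; ATP measured via CellTiter-Glo, 30 min dark incubation, luminescence.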
DT40 TDP1 CPT: qHTS for Inhibitors of human tyrosyl-DNA phosphodiesterase 1 (TDP1): qHTS in cells in presence of CPT. chicken DT40 Tdp1-/-;hTDP1 cells + 20 nM CPT, ATP luminescence, 48 h. Potency, µM (top dose mostly 46.2 µM), for the others: top-dose activity change, negative = growth inhibition, actives largely listed as inhibitors. 420,000 compounds, 12% hits. AID 686979, 2013; further: potency means the concentration at half of the fitted maximal effect; nearly all actives have a fitted effect of over 55% in size
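Cell growth measured by CellTiter-Glo luminescence after a minimum 48 h, 37 C compound exposure with 20 nM CPT in Tdp1-knockout DT40 cells stably expressing hTDP1, seeded 400/well; qHTS titration format.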
* marks the source's active call; other numbers are inactive results; ? = inconclusive; nt = not tested or not shown; [ ] = dose if it differs, or a comment. Compounds with a hit are over-represented: about 18% of the library has one in this group of screens. Unless noted, the call rests on the fitted dose curve; in most records, active means well fitted curve in the direction sought with a large enough effect; inconclusive means small, poorly fitted or top-dose-only effect, or another doubt; inactive means no such curve, though single readings can be large; an effect the other way counts as inactive or inconclusive. Unless noted, on the % scale 0 is the no-effect control and ±100 the full control effect.

SMILES	RORgamma inh	VP16 counter	LDHA block	IL-1B inflam inh	DT40 TDP1 no CPT	DT40 TDP1 CPT
Cc1ccc(-c2ccc3c(c2)O[C@H](CN(C)Cc2cncnc2)[C@@H](C)CN([C@H](C)CO)S3(=O)=O)cc1	nt	nt	0	-29	23µM*	?
O=c1[nH]c(=O)n(-c2ccc(F)cc2)c2c1C(C(F)(F)F)(C(F)(F)F)N=C(c1ccc(F)cc1)N2	-26%	16µM*	-13	?	3.3µM*	4.6µM*
O=C(CCC1CCCN(C(=O)c2ccco2)C1)NCc1ccccc1F (stereo unspecified)	26%	20%	-2	24	?	18µM*
Nc1ncccc1OCc1ccc(Cl)c(Cl)c1	-1%	?	-23	?	26µM*	?
CCc1ccc(-n2c(=O)c3ccc(C(=O)NCCc4ccccc4)cc3n(CC(N)=O)c2=O)cc1	27%	-21%	-5	13	21µM*	?
Cc1ccc(S(=O)(=O)N2CCOCC2)cc1NC(=O)c1cc2c(s1)CCC2	11%	0%	4	?	16µM*	?
COc1ccc(NC(=O)C(C)Nc2ccc3oc(C)nc3c2)cc1 (stereo unspecified)	nt	nt	100	nt	nt	nt
O=C1NC2(CCCC2)C(=O)N1Cc1coc(-c2ccc(Cl)cc2)n1	nt	nt	0	nt	nt	nt
Cc1ccc(F)cc1NC(=O)c1nn(Cc2ccccc2)c(=O)c2ccccc12	nt	nt	-3	nt	nt	nt
Cc1ccc(C)c(Cn2c(C(C)NC(=O)c3ccco3)nc3ccccc32)c1 (stereo unspecified)	nt	nt	1	nt	nt	nt
N/C(=N\NC(=O)c1ccc(F)cc1)c1cc2ccccc2oc1=O	3.5µM*	?	-4	42	-1%	-2%
COc1cc(/C=N/O)cc(Br)c1O	nt	nt	11	nt	nt	nt
CC(C)CCN(C(=S)Nc1cccc(F)c1)C(C)c1cccs1 (stereo unspecified)	20µM*	?	-2	-2	1%	?
COc1ccc(-c2c(=O)n(OCc3ccccn3)c3ccccc3[n+]2[O-])cc1OC	5%	1%	17	3	?	-29%
CC1(C)N=C(N)N=C(N)N1c1cccc(CN)c1	-15%	-4%	-1	-2	?	-25%
O=C(Nc1cccc(-c2ccc(N3CCCCC3)nn2)c1)c1ccc(Br)o1	nt	nt	2	21	12µM*	21µM*
COc1ccccc1N1CCN(C(=O)Nc2ccc([N+](=O)[O-])cc2)CC1	?	-6%	-11	-14	16µM*	?
O=C(Nc1ccc(-c2nnc3n2CCCCC3)cc1)c1n[nH]c(=O)c2ccccc12	nt	nt	3	nt	nt	nt
CCn1c(/C=C/c2c(C)n(CC)c3ccccc23)nc2ccccc2c1=O	17%	-1%	-12	29	?	?
CC(NC(=O)/C(C#N)=C\c1ccccc1)C1CC2CCC1C2 (stereo unspecified)	nt	nt	5	nt	nt	nt
O=C(Cn1c(=O)c2c(ncn2Cc2ccccc2)n(Cc2ccccc2)c1=O)NCCc1ccccc1	nt	nt	8	nt	nt	nt
Cc1cc(SCC(=O)N2CCC(c3noc4ccc(F)cc34)CC2)nc2ccccc12	10%	1%	-2	?	?	23µM*
C[C@@H]1CN([C@@H](C)CO)C(=O)Cc2cc(NC(=O)Nc3cccc4ccccc34)ccc2O[C@@H]1CN(C)Cc1ccc(C(F)(F)F)cc1	nt	nt	8	nt	16µM*	?
Cc1cccc(Cn2c(SCC(=O)c3ccccc3)nc3c2c(=O)[nH]c(=O)n3C)c1	nt	nt	0	nt	nt	nt
CCOc1cc(C(=O)Nc2nc(C)cs2)ccc1OCc1ccncc1	nt	nt	13	nt	nt	nt
SMILES	RORgamma inh	VP16 counter	LDHA block	IL-1B inflam inh	DT40 TDP1 no CPT	DT40 TDP1 CPT
O=S1(=O)N=C(N/N=C/c2ccc(Br)o2)c2ccccc21	6.3µM*	14µM*	-5	-15	-6%	-4%
COc1ccc(CCc2nnc(NC(=O)c3ccccc3)s2)cc1	nt	nt	-2	nt	nt	nt
CC(CC(=O)NCc1ccc(F)cc1)S(=O)(=O)c1ccc2c(c1)CCN2C(=O)C1CC1 (stereo unspecified)	nt	nt	1	nt	nt	nt
O=C(c1ccc(CSc2nc3ccncc3[nH]2)cc1)N1CCN(c2cccc(Cl)c2)CC1	?	11µM*	0	?	7.3µM*	9.2µM*
CC(C)c1c(O)nc(SCC(=O)N2CCCCC2)[nH]c1=O	-11%	-17%	-1	6	-1%	-2%
COc1cc(CN2CCCC(C(=O)c3ccccc3SC)C2)cc(OC)c1 (stereo unspecified)	24%	5%	-1	39	?	15µM*
O=C(Nc1ccc(Cl)c(S(=O)(=O)N2CCOCC2)c1)c1ccccn1	?	11%	6	18	-18%	3%
CCc1ccc(NC(=O)Cc2c(C)nc3nc(-c4cccs4)nn3c2C)cc1	nt	nt	-22	nt	nt	nt
Cc1ccccc1OCC(=O)N/N=C/c1cn(Cc2ccccc2)c2ccccc12	18µM*	?	-2	30	?	-29%
O=c1cc(-c2ccccc2)[nH]c2ccc(F)cc12	?	-6%[96.6 µM]	-4	79	0.52µM*	0.92µM*
CCc1ccc2[nH]c(=O)c(CN(Cc3ccc(OC)cc3)Cc3nnnn3CCOC)cc2c1	-30%	-15%	1	?	?	18µM*
Cc1cnc(SCc2ccccn2)nc1C1CCCN(C(=O)c2noc3c2CCCC3)C1 (stereo unspecified)	nt	nt	nt	nt	15µM*	10µM*
Oc1ccc(Br)cc1/C=N/Nc1nc(N2CCCCC2)nc(N2CCOCC2)n1	-13%	-1%	2	?	?	15µM*
CCOC(=O)c1cc(Cl)c(C(=O)OCC)cc1Cl	nt	nt	-2	nt	nt	nt
CCN(CC)CCn1c2c(c(SCC(=O)Nc3nc4ccccc4s3)nc1=O)CCC2	nt	nt	-10	-99*	?	-2%
O=C(NCc1ccco1)c1ccc(OC2CCN(Cc3ccccn3)CC2)cc1	nt	nt	-1	?	-3%	2%
S=c1[nH]nc(C2COc3ccccc3O2)o1 (stereo unspecified)	?	0%	-1	11	-21%	-8%
